Autofluor counter: counter-screen for toxin protease inhibitors: compound fluorescence; compound autofluorescence counterscreen, microsphere flow cytometry; active compounds read high; fluorescence intensity (no concentration beside the values); hit rate 3.1% among 360,000; AID 624483; in the data active = fluorescence intensity above about 16000; inconclusive = no clear call, values can overlap the other calls
BoNT-F LC inh: BoNT/F light chain protease inhibitors, primary screen, biochemical, flow cytometry, MLPCN library | Botulinum neurotoxin type F light chain protease (Clostridium botulinum) | Multiplex microsphere protease cleavage assay | inhibition, % at 10 µM | hit rate 0.22% among 360,000; in the data active = inhibition above about 35%, passing the limit was not always enough; inconclusive = no clear call, values can overlap the other calls; also: plate controls were buffer without enzyme for full effect and enzyme alone for no effect
Anthrax LF prot: Bacillus anthracis LF protease inhibitors, primary screen, biochemical, multiplex microsphere, MLPCN library; hit rate 0.12% among 360,000; Lethal factor (Bacillus anthracis), P15917; AID 588501, 2011; inhibition, % at 10 µM; multiplex microsphere protease cleavage assay; also: plate controls were buffer without enzyme for full effect and enzyme alone for no effect
BoNT-A LC inh2: BoNT/A light chain protease inhibitors, primary screen, biochemical, flow cytometry, MLPCN library; multiplex microsphere protease substrate cleavage; hit rate 0.17% among 360,000; AID 588499, 2011; inhibition, % at 10 µM; Botulinum neurotoxin type A light chain protease (Clostridium botulinum A str. ATCC 3502); also: plate controls were buffer without enzyme for full effect and enzyme alone for no effect
BJeLR lethal: MLPCN primary cell-based screen for lethality selective to Ras in HRASV12 cells. BJeLR (HRASV12) viability, CellTiter-Glo ATP luminescence, 48 h. hit rate 0.17% among 300,000. inhibition, % (concentration not given with the values). AID 1554, 2009; in the data active = inhibition above about 50%; inconclusive = no clear call, values can overlap the other calls
Vc quorum ag: inducers of Vibrio cholerae quorum light production without autoinducers, primary screen, BH1578 luxS cqsA deficient, single point; V. cholerae BH1578 lux reporter, luminescence, 6 h; activation, % at 18.7 µM; hit rate 0.16% among 350,000; in the data active = activation mostly above about 9.7%, no sharp cut-off; inconclusive = no clear call, values can overlap the other calls; inactive = mostly below about 3.7%
An asterisk follows results filed as active; i = inactive; ? = inconclusive; . = no result shown; ! = repeats disagree. In the library only some 3.7% were active in any assay of this set; here they are far more common. Rule as the data show it, unless noted: active = inhibition above about 30%; inconclusive = no clear call, values can overlap the other calls; inactive = below that.

SMILES | Autofluor counter | BoNT-F LC inh | Anthrax LF prot | BoNT-A LC inh2 | BJeLR lethal | Vc quorum ag
Cc1cccc(NC(=O)c2ccc(Cn3cc(C(F)(F)F)ccc3=O)cc2)c1 | 16900* | 0 | -2 | -1 | -4 | 0
COc1cc(CNC(=O)Nc2nnc([C@H]3C[C@H](O)[C@@H](CO)O3)s2)cc(OC)c1OC | 2871 | 3 | 1 | 0 | . | -1
CCCCn1c(Nc2ccccc2)nc2ccccc21 | 16689* | -4 | -2 | -1 | 0 | -1
CCn1c(C)nc2cc(C(=O)NNS(=O)(=O)c3c(C)c(C)cc(C)c3C)ccc21 | 24040* | 2 | -1 | 0 | -6 | i
CC1(C)CCC[C@]2(C)C(CS(=O)c3ccccc3)=C(C=O)CC[C@@H]12 (some centres not stated) | 4435 | -7 | -4 | -1 | 15 | 0
CC1(C(=O)Nc2nccs2)CCN1C(=O)CC(c1ccccc1)c1ccccc1 (configuration not stated) | 3963 | 1 | 0 | 0 | . | -1
O=C(NCCSc1ccc(Cl)cc1)c1ccco1 | 21843* | 2 | -2 | 2 | 1 | 6
COc1ccc2nc(C)cc(Nc3ccc(C)cc3)c2c1 | 3745 | ? | 8 | -2 | -4 | i
CCC(Oc1ccc(C)c(C)c1)C(=O)O (configuration not stated) | 16400* | -1 | 4 | 0 | 3 | i
CCc1nc2oc3cc(OC)ccc3c(=O)c2c(=O)n1Cc1ccccc1 | 24709* | -4 | -1 | ? | 16 | -1
CCN(CC)C(=O)C1=C(C)NC(=O)NC1c1c(F)cccc1Cl (configuration not stated) | 16958* | -7 | -4 | -1 | 2 | -2
Cc1c(NC(=O)c2ccc(N(C)S(C)(=O)=O)cc2)c(=O)n(-c2ccccc2)n1C | 6194 | -15 | -5 | -2 | . | 0
Cc1cc(C(=O)N2CCCC(C)(C(=O)NS(=O)(=O)C3CC3)C2)n(C(C)(C)C)n1 (configuration not stated) | 4036 | 1 | 0 | 0 | . | 0
CC(=O)Nc1cc(-c2ccoc2)cn2c(-c3ccccc3)cnc12 | 3975 | -1 | -8 | 1 | . | i
Cn1cc([N+](=O)[O-])c(C(=O)Nc2ccn(Cc3c(F)c(F)cc(F)c3F)n2)n1 | 23100* | 3 | -2 | ? | 5 | i
COC(=O)c1cc(C)sc1NC(=O)c1cccnc1 | 24838* | -10 | -1 | -7 | 18 | 0
CCCCOc1ccc(-c2nc(=S)[nH][nH]2)cc1 | 16673* | 0 | -1 | ? | 9 | 0
COCCn1c(SCC(=O)Nc2cccc(C(=O)OC)c2)nc2ccccc2c1=O | 16194* | -1 | -2 | 1 | -3 | 0
CCOC(=O)COc1nc2c(c(-c3ccco3)c1C#N)CCc1ccccc1-2 | 3921 | 17 | ? | -8 | -4 | -1
Cc1ccc(CNC(=O)C2CCC(=O)N2Cc2ccccc2Cl)cc1 (configuration not stated) | 3785 | 33 | 2 | -2 | -2 | -1
COc1cc2[nH]cc(C(=O)NCCc3ccccc3)c(=O)c2cc1OC | 17186* | -2 | -6 | -2 | . | i
CCn1c(SCC(=O)N/N=C/C=C\c2ccco2)nc2ccccc21 | 2474 | -2 | -1 | 0 | -2 | 0
O=C(Oc1ccc(-c2cnc3ccccc3n2)cc1)c1ccco1 | 20475* | -4 | 1 | -2 | 10 | i
COc1ccc(N2CCN(C(=O)c3ccc(C(C)(C)C)cc3)CC2)cc1 | 2118 | -9 | -3 | 0 | 7 | i
N#C/C(=C/c1ccc(N2CCOCC2)o1)c1nc2ccccc2[nH]1 | 11009 | 126* | -1 | -5 | . | i
SMILES | Autofluor counter | BoNT-F LC inh | Anthrax LF prot | BoNT-A LC inh2 | BJeLR lethal | Vc quorum ag
Cc1ccccc1-c1csc(C(O)c2ccccc2)n1 (configuration not stated) | 4028 | 3 | -8 | 0 | . | -1
COc1ccc(C(=O)CN(C(=O)c2ccc(Cl)cc2)N2C(=O)C3CCCCC3C2=O)cc1 (configuration not stated) | 11113 | 38* | -21 | ? | 2 | -2
COc1ccc(NC(=O)C2CC(c3cc(OC)c(OC)c(OC)c3)=NO2)cc1OC (configuration not stated) | 21486* | 1 | -2 | 5 | -8 | 0
CCOC(=O)c1cnn(-c2c(Cc3ccccc3)c(C)nc3c(-c4ccccc4)c(C)nn23)c1N | 22024* | 4 | 0 | 4 | -1 | 0
CC(=O)Nc1nc(-c2ccc(Cl)cc2)nc(C)c1C(C)=O | 5272 | 35* | -4 | 3 | 0 | i
CC(C)CNc1nc(NC(C)(C)C)nc(Oc2ccc(=O)[nH]n2)n1 | 4466 | -1 | 3 | 0 | 0 | 0
CCCCC(=O)N(C)c1c(C)nc2ccc(C(=O)Nc3cccc(OC)c3)cn12 | 4024 | -6 | -6 | -1 | . | -5
CCc1nnc(NC(=O)CSc2nnc(CNc3ccc(F)cc3)n2C2CCCCC2)s1 | 16238* | 0 | -5 | 0 | -13 | i
CCc1c(C)sc(NC(=O)CSc2nc3c(c(C(F)(F)F)n2)CCc2ccccc2-3)c1C#N | 21133* | -3 | -1 | -4 | -3 | 0
COc1ccc(OC)c(NC(=O)C2(C)CCN2C(=O)CCC2CCCC2)c1 (configuration not stated) | 2867 | -13 | -8 | -1 | . | i
O=C(C1CC1)N1CCC(C(O)(c2ccccc2)c2ccccc2)CC1 | 21864* | 4 | -2 | ? | -1 | 3
COc1cc(C(=O)NCC(c2cccs2)N2CCOCC2)cc(Br)c1OCc1ccccc1 (configuration not stated) | 2853 | 7 | 2 | 2 | . | -1
OC(c1ccc(F)c(F)c1)c1ncc(-c2cccc(C(F)(F)F)c2)[nH]1 (configuration not stated) | 3657 | 4 | 6 | 0 | . | 0
COc1cnc(SCc2c(Cl)cccc2Cl)nc1Cl | 20944* | -7 | -7 | -3 | -10 | 0
O=C(Nc1ncc(Cc2ccccc2Cl)s1)C1CCCO1 (configuration not stated) | 5621 | -8 | -7 | 0 | 1 | i
CC(=O)c1c(C)nc(C)nc1NC(=O)Cc1ccccc1 | 4962 | -5 | 3 | -1 | -6 | -3
COc1cc(CN(C)CCc2ccccc2)ccc1OCc1ccccc1 | 8500 | 24 | 0 | 5 | 8 | -12
O=c1[nH]c(CSc2nnc(-c3ccccc3)n2-c2ccccc2)nc2ccccc12 | 2014 | -8 | 2 | 0 | 3 | i
N/C(=N\OC(=O)C12CC3CC(CC(C3)C1)C2)c1cccnc1 | 9199 | 13 | 1 | 0 | 0 | -3
CCOC(=O)c1nnn(-c2nc(OC)nc(N3CCCC3)n2)c1-c1ccccc1 | 3404 | 22 | -1 | -1 | 4 | i

Source: PubChem BioAssay (several laboratories)
